Assay outcomes: PubChem BioAssay, National Center for Advancing Translational Sciences (NCATS)
HPGD block: inhibitors of human 15-hydroxyprostaglandin dehydrogenase (HPGD); P15428; purified HPGD, NADH fluorescence kinetic, PGE2 substrate; Potency, µM, without a hit: at the top dose activity change, negative = inhibition, usual class: inhibitors; hit rate 4.3% among 150,000; also: potency is read from the fitted curve at half-maximal effect
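20 nM HPGD preincubated 15 min at room temperature with compound in 50 mM Tris-HCl pH 8, 0.01% Tween 20. Started with 1 mM NAD+ and 30 uM prostaglandin E2; NADH fluorescence (360/450 nm) read 5 times over 30-s intervals, last minus first.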
IMPase inh: cell-permeable inhibitors of inositol monophosphatase (IMPase); CHO-M1 cells, IP1 accumulation, HTRF TR-FRET ratio; inhibition (IP1 accumulation), % at 46.1 µM; 120,000 tested, under 10 active; active = well fitted curve in the direction sought with a large enough effect in the signal ratio, not every such curve was filed as active; inconclusive = small, poorly fitted or top-dose-only effect, or a change in a side signal; inactive = no such curve, though single readings can be large or run the other way; the % refers to the signal ratio;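 also: cells stimulated with carbachol in lithium chloride buffer; plate controls were DMSO basal wells for no effect and reference inhibitor wells for full effect; higher means more IMPase inhibition seen as more IP1 and lower FRET ratio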
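Seeded CHO-M1 cells were dosed with compound at up to 46 uM, stimulated with carbachol for 30 min, then lysed in IP-One detection reagents. Higher IP1 lowers the TR-FRET signal.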
ALDH1A1 inh: blocks purified human ALDH1A1 activity. P00352. Purified ALDH1A1, NADH fluorescence, propionaldehyde substrate. Potency, µM (series often up to 75.3 µM), without a hit: top-dose activity, negative = inhibition, actives largely listed as inhibitors. hit rate 7.3% among 220,000. AID 1030;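 also: potency is read from the fitted curve at half-maximal effect; plate controls were no enzyme wells and a reference inhibitor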
12-hLO inh: blocks human 12-lipoxygenase activity; hit rate 0.12% among 150,000; Potency, µM (highest dose often 57.1 µM), for the others: top-dose activity change, negative = inhibition, hits mostly inhibitors; purified 12-hLO, xylenol orange hydroperoxide absorbance; active = well fitted curve in the direction sought with a large enough effect; inconclusive = small, poorly fitted or top-dose-only effect, or another doubt; inactive = no such curve, though single readings can be large; an effect the other way counts as inactive or inconclusive; also: potency is read from the fitted curve at half-maximal effect; nearly all actives have a fitted effect of over 55% in size
Target sequence (P18054 whole entry, looked up): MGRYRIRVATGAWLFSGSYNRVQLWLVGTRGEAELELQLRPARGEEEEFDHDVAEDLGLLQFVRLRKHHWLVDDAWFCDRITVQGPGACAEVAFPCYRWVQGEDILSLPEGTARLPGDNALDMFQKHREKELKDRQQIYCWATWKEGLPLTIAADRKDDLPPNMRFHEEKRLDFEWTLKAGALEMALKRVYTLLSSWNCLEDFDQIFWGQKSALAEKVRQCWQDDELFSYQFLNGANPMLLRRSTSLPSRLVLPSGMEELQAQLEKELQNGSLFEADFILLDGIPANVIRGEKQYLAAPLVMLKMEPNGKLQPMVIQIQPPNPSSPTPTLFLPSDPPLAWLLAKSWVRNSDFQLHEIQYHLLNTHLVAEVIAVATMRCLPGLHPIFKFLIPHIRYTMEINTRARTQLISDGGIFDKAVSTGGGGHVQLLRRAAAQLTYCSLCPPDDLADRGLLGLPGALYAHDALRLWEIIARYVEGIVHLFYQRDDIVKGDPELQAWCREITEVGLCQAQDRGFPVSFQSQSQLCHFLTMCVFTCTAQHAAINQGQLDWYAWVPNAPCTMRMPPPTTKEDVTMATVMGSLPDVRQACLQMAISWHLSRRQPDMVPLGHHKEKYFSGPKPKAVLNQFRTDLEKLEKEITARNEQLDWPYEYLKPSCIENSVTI
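Xylenol orange chromogenic assay: hydroperoxide from 12hLO oxidises Fe(II), giving red-shifted Fe(III)-XO absorbance. Conditions: 150 nM enzyme, 40 uM arachidonic acid, 25 mM Hepes pH 7.0, 0.01% Triton X-100, 30 min, room temperature.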
PNC assembly inh: inhibitors of perinucleolar compartment assembly | PC3M PTB-GFP, PNC prevalence imaging, 16 h; hits give low values | activity change (PNC), negative = inhibition, % at 10 µM | hit rate 3.1% among 140,000 | AID 2417;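 active = readout at or below -70, meaning at least 70% loss of cells showing the perinucleolar compartment, a nuclear body marking cancer cells; inconclusive = readout between -30 and a set limit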;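 also: plate controls were DMSO wells for no effect and camptothecin positive control wells for full effect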
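PC3M cells stably expressing PTB-GFP, 750–1000 cells/well, treated 16 h at 37 °C with compound (23 nl of library stock), in duplicate. After paraformaldehyde fixation and Hoechst stain, imaged at 20x; PNC prevalence scored by image analysis.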
IMPase Li inh: membrane-permeable IMPase blocker, potentiated with lithium | CHO-M1 cells, IP1 TR-FRET (IP-One), carbachol + lithium | Potency, µM (top dose mostly 59.4 µM), inactives show top-dose activity, negative = IMPase inhibition, hits mostly inhibitors | hit rate 0.35% among 210,000; active = well fitted curve in the direction sought with a large enough effect; inconclusive = small, poorly fitted or top-dose-only effect, or another doubt; inactive = no such curve, though single readings can be large; an effect the other way counts as inactive or inconclusive;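 also: IP1 builds up when IMPase is blocked and the TR-FRET signal falls; potency is read from the fitted curve at half-maximal effect; plate controls were basal vehicle for no effect and high inhibitor control for full effect; nearly all actives have a fitted effect of over 50% in size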
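CHO cells stably expressing M1 receptor (2000/well, cultured 16–30 h) treated 30 min at 37C with compound plus low lithium. Cytosolic IP1 by TR-FRET (665/620 ratio and 620 channel) after 10 min lysis; AC50 by Hill fit.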
Numbers without * were called inactive; [ ] = dose if it differs, or a comment. Only some compounds are listed: those with a hit (about 11% of all), similar ones and a draw of the others. Unless noted, calls follow the shape of the dose curve; as a rule, active = well fitted inhibition curve with a large enough effect (not every such curve was filed as active); inconclusive = small, poorly fitted or top-dose-only effect, or another doubt; inactive = no such curve, though single readings can be large or run the other way. Unless noted, % is scaled to controls: 0 for no effect and ±100 for the full control effect.

Results for C[C@]1(OC(=O)/C=C\c2ccccc2)C[C@@H](O)[C@@]2(O)C=CO[C@@H](O[C@H]3O[C@@H](CO)[C@@H](O)[C@@H](O)[C@@H]3O)[C@H]21 ?
HPGD block: -6%; IMPase inh: -8[20.6 µM]; ALDH1A1 inh: 24%[20.9 µM]; 12-hLO inh: 3%[25.6 µM]; IMPase Li inh: 1%

Results for CCCc1cc(Nc2ccccc2OCC)n2ncnc2n1 ?
HPGD block: 7.1µM*; IMPase inh: 8; ALDH1A1 inh: 10%; 12-hLO inh: 5%; PNC assembly inh: 10; IMPase Li inh: -14%[38.3 µM]

What do the screens show for `COc1ccccc1CN(Cc1nc2ccccc2c(=O)[nH]1)C(=O)Nc1ccccc1C`?
HPGD block: -11%; IMPase inh: 3; ALDH1A1 inh: inconclusive; 12-hLO inh: 1%; PNC assembly inh: -115*; IMPase Li inh: 30%[38.3 µM]

Results for C=CC1=C2C=C(C3CC3)N(CCCOC(C)C)C=C2C(=O)C(C)(OC(=O)c2ccco2)C1=O (stereo not given) ?
HPGD block: -7%; ALDH1A1 inh: 13%[13.5 µM]; 12-hLO inh: 4%[11.4 µM]; IMPase Li inh: 6%

What do the screens show for `Cc1c(/C=N/Nc2ccc(F)cc2)c(O)n(C)c(=O)c1C#N`?
ALDH1A1 inh: 3.5µM*; IMPase Li inh: 4%

How did c1nc(N2CCCC2)c2[nH]cnc2n1 do in these assays?
HPGD block: -17%; IMPase inh: -9; ALDH1A1 inh: -2%; 12-hLO inh: 2%; PNC assembly inh: -7; IMPase Li inh: -3%

What do the screens show for `CCCCCCCCCCCCCCC(F)C(=O)O` (stereo not given)?
HPGD block: -6%; ALDH1A1 inh: -1%; 12-hLO inh: 3%; IMPase Li inh: -7%

What do the screens show for `O=C(Cn1nnc(-c2ccccc2-n2cnnn2)n1)c1ccccc1`?
HPGD block: -29%; IMPase inh: 4; ALDH1A1 inh: 13µM*; 12-hLO inh: 3%; PNC assembly inh: inconclusive; IMPase Li inh: -4%[38.3 µM]

Results for CCCCNC(=O)N1CCc2ccccc2C1 ?
HPGD block: -6%; ALDH1A1 inh: 2%; 12-hLO inh: 1%; PNC assembly inh: -114*; IMPase Li inh: 0%

What do the screens show for `Cc1ccc(S(=O)(=O)NCc2ccc3c(c2)cc(C)n3C)cc1`?
HPGD block: -7%; IMPase inh: -8; ALDH1A1 inh: 20µM*; 12-hLO inh: -12%; PNC assembly inh: inconclusive; IMPase Li inh: 32%[38.3 µM]

How did Cc1ccc(N2C(=O)/C(=C/c3ccco3)SC2=S)cc1 do in these assays?
HPGD block: -10%; IMPase inh: 1; ALDH1A1 inh: -4%; 12-hLO inh: -12%; PNC assembly inh: 6; IMPase Li inh: 1%

Results for CCOC(=O)c1c(NC(=O)/C=C/c2ccc(C)cc2)sc2c1CCCC2 ?
IMPase inh: 2

How did Brc1ccc(-c2nn3c(-c4ccco4)nnc3s2)o1 do in these assays?
HPGD block: -13%; IMPase inh: inconclusive; ALDH1A1 inh: inconclusive; 12-hLO inh: -21%; PNC assembly inh: 14; IMPase Li inh: 11µM*

How did Cc1ccc(CSc2nc3c(c(=O)[nH]2)CCC3)cc1 do in these assays?
HPGD block: 10µM*; IMPase inh: 5; ALDH1A1 inh: 9%; 12-hLO inh: 1%; PNC assembly inh: 2; IMPase Li inh: -4%[38.3 µM]

How did COc1ccc(N2C(=O)CC(SCC(=O)O)C2=O)cc1 (stereo not given) do in these assays?
HPGD block: -15%; IMPase inh: -11; ALDH1A1 inh: inconclusive; 12-hLO inh: 6%; PNC assembly inh: 6; IMPase Li inh: 8%

What do the screens show for `O=C(CSc1nc2[nH]ncc2c(=O)n1-c1ccccc1Br)NCc1ccccc1Cl`?
ALDH1A1 inh: 13µM*; IMPase Li inh: -2%

Results for CCN1CCN(C(=S)c2ccc([N+](=O)[O-])cc2)CC1 ?
HPGD block: 25µM*; IMPase inh: 2; ALDH1A1 inh: inconclusive; 12-hLO inh: -3%; PNC assembly inh: 11; IMPase Li inh: -10%

Results for CCOC(=O)CN1C(=O)S/C(=C/c2ccc3c(c2)n(C)c(=O)n3C)C1=O ?
HPGD block: -19%; ALDH1A1 inh: inconclusive; 12-hLO inh: -1%; PNC assembly inh: -1; IMPase Li inh: 6%

What do the screens show for `CCN(CC)CCCC(C)n1c(-c2ccccc2)nc2c(N3CCOCC3)nc(C)nc21` (stereo not given)?
HPGD block: -19%; ALDH1A1 inh: inconclusive; 12-hLO inh: -1%; IMPase Li inh: -5%

How did COc1cccc(Cn2c(=O)c(C)nc3cnc(N4CCN(C)CC4)nc32)c1 do in these assays?
ALDH1A1 inh: inconclusive; IMPase Li inh: 18%

What do the screens show for `CCN(CC)S(=O)(=O)c1ccc(NC2=NS(=O)(=O)c3ccccc32)cc1`?
HPGD block: -17%; IMPase inh: 9; ALDH1A1 inh: inconclusive; 12-hLO inh: 1%; PNC assembly inh: 12; IMPase Li inh: -10%[38.3 µM]

What do the screens show for `CCn1c(-c2cccc(Br)c2)n[nH]c1=S`?
HPGD block: -20%; IMPase inh: -4; ALDH1A1 inh: inconclusive; 12-hLO inh: -1%; PNC assembly inh: 6; IMPase Li inh: -14%[38.3 µM]

Results for COc1ccc(C(=O)Nc2ccc(Cl)c(S(=O)(=O)Nc3ccccc3OC)c2)cc1 ?
HPGD block: -29%; IMPase inh: 14; ALDH1A1 inh: inconclusive; 12-hLO inh: -4%; PNC assembly inh: inconclusive; IMPase Li inh: 10%

What do the screens show for `COC(=O)c1ccc(C(NC(=O)OCc2ccccc2)/C(=C/[C@@H](C)C(=O)N(C)Cc2ccccc2)c2cccnc2)cc1` (stereo not given in full)?
HPGD block: -11%; ALDH1A1 inh: -1%; 12-hLO inh: 0%; IMPase Li inh: 7%

How did O=c1cnn([C@@H]2O[C@H](CO)[C@@H](O)[C@H]2O)c(=O)[nH]1 do in these assays?
HPGD block: 1%; ALDH1A1 inh: -2%; 12-hLO inh: -6%; PNC assembly inh: -111*; IMPase Li inh: -8%

What do the screens show for `CC(=O)Nc1sc2c(c1C#N)CCC2`?
ALDH1A1 inh: -1%; IMPase Li inh: -8%

How did Cc1ccc(NC(=O)COC(=O)C2CC(=O)N(Cc3ccccc3)C2)cc1S(=O)(=O)N(C)C (stereo not given) do in these assays?
ALDH1A1 inh: inconclusive; IMPase Li inh: 1%

Results for COCCn1c(=O)c(-c2cn(C)c3ccccc23)nc2cnc(Oc3ccccc3)nc21 ?
HPGD block: -3%; ALDH1A1 inh: inconclusive; 12-hLO inh: -3%; IMPase Li inh: 5%
